Measured values reported in PubChem BioAssay (EPA / NIEHS).
Results filed as inconclusive are left out. Calls of active or inactive are those of the source. Rule for the calls, unless noted: active = hit-call score of the fitted dose curve at least 0.9, where 1 is the maximum; inactive = score below 0.9.

How the values were obtained:
[1] = target: human RAR-related Orphan Receptor beta (RORb), RORB (gene 6096) (UniProt Q92753); assay: ATG_RORb_TRANS: Attagene TRANS-FACTORIAL HepG2 Assay for human RAR-related Orphan Receptor beta (RORb) (AID 2283010; active = hit-call score of the fitted dose curve at least 0.9, where 1 is the maximum)
Outline: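 Transfect HepG2 with multiple GAL4-UAS reporter transcription units; dose chemicals for 24 h; isolate RNA, reverse-transcribe and PCR-amplify reporter sequences; label, digest and resolve fragments by capillary electrophoresis; fit increases relative to DMSO.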

[2] = target: human Retinoid X Receptor beta (RXRb), RXRB (gene 6257) (UniProt P28702); assay: ATG_RXRb_TRANS: Attagene TRANS-FACTORIAL HepG2 Assay for human Retinoid X Receptor beta (RXRb) (AID 2283013; active = hit-call score of the fitted dose curve at least 0.9, where 1 is the maximum)
Outline: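 Chimeric receptor-Gal4 activity was assessed in transiently transfected human HepG2 cells after 24 h exposure. Transcripts from GAL4-UAS reporters were quantified by fluorescent RT-PCR and capillary electrophoresis, with DMSO as negative control and baseline.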

[3] = read-out: E-selectin (Homo sapiens) (UniProt P16581); assay: BSK_3C_Eselectin: BioMAP Diversity Plus: 3C Assay for Eselectin Biomarker Activity (AID 2283015); conditions: primary human endothelial cells (HUVEC); actives raise or lower the signal
Outline: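 ELISA read-out of E-selectin on endothelial monolayers after 24 h chemical treatment. Human umbilical vein primary cells served as the system, with DMSO defining baseline activity for bidirectional fitting.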

[4] = read-out: Interleukin-1 alpha (IL1a), IL1A (gene 3552); assay: BSK_BE3C_IL1a: BioMAP Diversity Plus: BE3C Assay for Interleukin-1 alpha (IL1a) Biomarker Activity (AID 2283016); conditions: primary human bronchial epithelial cells; actives raise or lower the signal
Outline: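 Signal from IL-1a ELISA, taken 24 h after chemical dosing of human bronchial epithelial cells, is compared with DMSO as baseline using bidirectional curve fitting.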

[5] = read-out: Monocyte Chemoattractant Protein-1 (MCP1), CCL2 (gene 6347); assay: BSK_3C_MCP1: BioMAP Diversity Plus: 3C Assay for Monocyte Chemoattractant Protein-1 (MCP1) Biomarker Activity (AID 2283017); conditions: primary human endothelial cells (HUVEC); actives raise or lower the signal
Outline: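 ELISA read-out of MCP-1 from human umbilical vein endothelial cell cultures harvested 24 h post-dosing. Gain or loss of signal was fitted relative to DMSO.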

[6] = read-out: Monocyte Chemoattractant Protein-1 (MCP1), CCL2 (gene 6347); assay: BSK_4H_MCP1: BioMAP Diversity Plus: 4H Assay for Monocyte Chemoattractant Protein-1 (MCP1) Biomarker Activity (AID 2283018); conditions: primary human endothelial cells (HUVEC); actives raise or lower the signal
Outline: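 Endothelial cells from umbilical vein were treated with test chemical, then after 24 h MCP-1 levels were quantified by ELISA; endpoint values came from bidirectional fitting with DMSO as baseline of activity.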

[7] = read-out: Human Leukocyte Antigen - DR isotype (HLADR), HLA-DRA (gene 3122); assay: BSK_3C_HLADR: BioMAP Diversity Plus: 3C Assay for Human Leukocyte Antigen - DR isotype (HLADR) Biomarker Activity (AID 2283019); conditions: primary human endothelial cells (HUVEC); actives raise or lower the signal
Outline: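 ELISA readout of surface HLA-DR on human umbilical vein endothelium, taken 24 h after chemical treatment. Gain- and loss-of-signal were both fitted relative to DMSO.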

[8] = read-out: Interleukin-8 (IL8), CXCL8 (gene 3576); assay: BSK_3C_IL8: BioMAP Diversity Plus: 3C Assay for Interleukin-8 (IL8) Biomarker Activity (AID 2283020); conditions: primary human endothelial cells (HUVEC); actives raise or lower the signal
Outline: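 Endothelial primary cells of human umbilical vein origin are dosed with chemical; after 24 h the IL-8 biomarker is measured by ELISA, and concentration–response is fitted in both directions versus DMSO.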

[9] = read-out: Monokine induced gamma interferon (MIG), CXCL9 (gene 4283); assay: BSK_3C_MIG: BioMAP Diversity Plus: 3C Assay for Monokine induced gamma interferon (MIG) Biomarker Activity (AID 2283021); conditions: primary human endothelial cells (HUVEC); actives raise or lower the signal
Outline: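 Endothelial primary cells (human umbilical vein) are dosed with test chemical in the 3C system. MIG levels are measured by ELISA at 24 h and fitted in both directions relative to DMSO.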

[10] = BSK_3C_SRB: Viability Assessment in the BioMAP Diversity Plus: 3C Assay (AID 2283023); conditions: primary human endothelial cells (HUVEC);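 note: fitted both ways against DMSO so a hit may be signal rise or drop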
Outline: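 Absorbance at 560 nm of sulforhodamine B-stained (0.1%) total protein served as a cytotoxicity readout in human umbilical vein endothelial cells, 24 h after chemical treatment. Signal was fitted bidirectionally relative to DMSO.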

[11] = read-out: Matrix Metallopeptidase 1 (MMP1), MMP1 (gene 4312); assay: BSK_BE3C_MMP1: BioMAP Diversity Plus: BE3C Assay for Matrix Metallopeptidase 1 (MMP1) Biomarker Activity (AID 2283024); conditions: primary human bronchial epithelial cells; actives raise or lower the signal
Outline: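 MMP1 signal, measured by ELISA after a 24 h chemical exposure of human primary bronchial epithelial cells, is analysed with bidirectional fitting using DMSO as negative control.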

[12] = BSK_3C_Vis: BioMAP Diversity Plus: 3C Assay for Morphology Visualization (AID 2283025); conditions: primary human endothelial cells (HUVEC);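 note: fitted both ways so gain or loss versus DMSO counts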
Outline: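 Morphology read by light microscopy serves as a background control for the multiplexed 3C assay in human umbilical vein endothelial cells, taken 24 h after dosing, with DMSO as the negative control and bidirectional curve fitting.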

[13] = read-out: Pselectin, SELP (gene 6403); assay: BSK_4H_Pselectin: BioMAP Diversity Plus: 4H Assay for Pselectin Biomarker Activity (AID 2283026); conditions: primary human endothelial cells (HUVEC); actives raise or lower the signal
Outline: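 Endothelial primary cells (human umbilical vein) are dosed, incubated 24 h, and assayed for surface P-selectin by ELISA; responses in either direction are fitted relative to the DMSO negative control.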

[14] = BSK_4H_SRB: Viability Assessment in the BioMAP Diversity Plus: 4H Assay (AID 2283027); conditions: primary human endothelial cells (HUVEC);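 note: cells exposed to compound for 24 h before staining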;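 for AC50: curves fitted both ways versus DMSO so AC50 may be loss or gain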
Outline: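 Cytotoxicity read-out in primary human endothelial cells: after 24 h compound exposure, cells were TCA-fixed (10%), stained with 0.1% SRB and absorbance taken at 560 nm. Values fitted in both directions relative to DMSO.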

[15] = BSK_BE3C_SRB: Viability Assessment in the BioMAP Diversity Plus: BE3C Assay (AID 2283028); conditions: primary human bronchial epithelial cells;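 for AC50: fitted both ways so AC50 may mark signal gain or loss versus DMSO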
Outline: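 Cells (human bronchial epithelial, primary) are treated with chemicals, and after 24 h the parallel cultures are fixed in 10% TCA. These are then stained with 0.1% SRB and read at 560 nm. Gain or loss of signal is fitted relative to DMSO.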

[16] = read-out: Thrombomodulin, THBD (gene 7056); assay: BSK_3C_Thrombomodulin: BioMAP Diversity Plus: 3C Assay for Thrombomodulin Biomarker Activity (AID 2283029); conditions: primary human endothelial cells (HUVEC); actives raise or lower the signal
Outline: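 Endothelial cells from umbilical vein are dosed with test chemical and incubated 24 h. Thrombomodulin is then quantified by ELISA, with DMSO serving as negative control and activity baseline.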

[17] = target: Retinoic acid receptor RXR-alpha (Homo sapiens) (UniProt P19793); assay: ATG_RXRa_TRANS: Attagene TRANS-FACTORIAL HepG2 Assay for human Retinoid X Receptor alpha (RXRa) (AID 2283012; active = hit-call score of the fitted dose curve at least 0.9, where 1 is the maximum)
Outline: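 Measures exogenous chimeric NR-GAL4 activity in transfected HepG2 liver cells after 24 h of dosing. Induced reporter mRNA was detected by RT-PCR with capillary electrophoresis, and gain of signal was analysed against DMSO.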

[18] = target: human Thyroid Receptor alpha (THRa1), THRA (gene 7067) (UniProt P10827); assay: ATG_THRa1_TRANS: Attagene TRANS-FACTORIAL HepG2 Assay for human Thyroid Receptor alpha (THRa1) (AID 2283014; active = hit-call score of the fitted dose curve at least 0.9, where 1 is the maximum)
Outline: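 Reporter transcript induction, read by capillary electrophoresis of 6-FAM-labelled RT-PCR products, reflects activity of a transfected THRa1-Gal4 fusion in HepG2 liver cells. Cells were dosed for 24 h; activity was fitted in the positive direction against DMSO.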

[19] = target: human RAR-related Orphan Receptor gamma (RORg), RORC (gene 6097) (UniProt P51449); assay: ATG_RORg_TRANS: Attagene TRANS-FACTORIAL HepG2 Assay for human RAR-related Orphan Receptor gamma (RORg) (AID 2283011; active = hit-call score of the fitted dose curve at least 0.9, where 1 is the maximum)
Outline: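 First, HepG2 liver cells were transfected with GAL4-UAS-driven reporter constructs and the RORg-Gal4 fusion. Next, they were treated with chemical for 24 h. Finally, reporter mRNA was quantified by RT-PCR and capillary electrophoresis, with upward activity fitted against DMSO.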

[20] = target: human Vitamin D Receptor (VDR), VDR (gene 7421) (UniProt P11473); assay: ATG_VDR_TRANS: Attagene TRANS-FACTORIAL HepG2 Assay for human Vitamin D Receptor (VDR) (AID 2283022; active = hit-call score of the fitted dose curve at least 0.9, where 1 is the maximum)
Outline: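 Steps: transfect HepG2 with GAL4-UAS-driven reporter constructs; dose compounds 24 h; isolate RNA, reverse-transcribe, PCR-amplify with 6-FAM-labelled primer extension and HpaI digestion; quantify fragments by capillary electrophoresis relative to DMSO.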

Measured: AC50

human RAR-related Orphan Receptor beta (RORb), RORB (gene 6096), sequence (Q92753 whole entry, looked up, the tested form may be a part): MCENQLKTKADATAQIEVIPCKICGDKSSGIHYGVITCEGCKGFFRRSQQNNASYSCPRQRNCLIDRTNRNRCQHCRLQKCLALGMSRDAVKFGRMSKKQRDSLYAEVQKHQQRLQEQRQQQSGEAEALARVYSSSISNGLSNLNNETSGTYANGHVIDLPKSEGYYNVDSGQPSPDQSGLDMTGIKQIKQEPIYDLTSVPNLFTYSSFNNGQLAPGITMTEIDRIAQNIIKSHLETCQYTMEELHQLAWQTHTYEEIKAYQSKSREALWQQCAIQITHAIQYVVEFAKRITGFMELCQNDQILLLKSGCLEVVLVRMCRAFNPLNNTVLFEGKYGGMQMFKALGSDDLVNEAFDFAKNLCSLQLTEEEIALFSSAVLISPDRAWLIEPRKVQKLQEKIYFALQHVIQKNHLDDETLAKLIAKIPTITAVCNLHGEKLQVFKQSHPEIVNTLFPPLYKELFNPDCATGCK
human RAR-related Orphan Receptor gamma (RORg), RORC (gene 6097), sequence (P51449 whole entry, looked up, the tested form may be a part): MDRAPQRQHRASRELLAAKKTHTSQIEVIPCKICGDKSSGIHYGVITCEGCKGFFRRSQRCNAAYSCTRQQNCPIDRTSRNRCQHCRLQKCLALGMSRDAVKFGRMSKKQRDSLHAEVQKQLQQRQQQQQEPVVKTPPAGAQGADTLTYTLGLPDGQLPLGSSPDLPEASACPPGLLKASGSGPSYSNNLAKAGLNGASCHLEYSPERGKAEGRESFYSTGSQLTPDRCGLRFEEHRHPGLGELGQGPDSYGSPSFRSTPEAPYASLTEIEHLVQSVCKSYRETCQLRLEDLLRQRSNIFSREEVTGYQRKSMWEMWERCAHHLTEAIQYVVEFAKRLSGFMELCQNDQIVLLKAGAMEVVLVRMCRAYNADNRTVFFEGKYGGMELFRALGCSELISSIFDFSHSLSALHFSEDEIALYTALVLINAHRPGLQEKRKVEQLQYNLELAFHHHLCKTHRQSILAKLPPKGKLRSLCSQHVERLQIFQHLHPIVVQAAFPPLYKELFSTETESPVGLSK
E-selectin (Homo sapiens), sequence (P16581 whole entry, looked up): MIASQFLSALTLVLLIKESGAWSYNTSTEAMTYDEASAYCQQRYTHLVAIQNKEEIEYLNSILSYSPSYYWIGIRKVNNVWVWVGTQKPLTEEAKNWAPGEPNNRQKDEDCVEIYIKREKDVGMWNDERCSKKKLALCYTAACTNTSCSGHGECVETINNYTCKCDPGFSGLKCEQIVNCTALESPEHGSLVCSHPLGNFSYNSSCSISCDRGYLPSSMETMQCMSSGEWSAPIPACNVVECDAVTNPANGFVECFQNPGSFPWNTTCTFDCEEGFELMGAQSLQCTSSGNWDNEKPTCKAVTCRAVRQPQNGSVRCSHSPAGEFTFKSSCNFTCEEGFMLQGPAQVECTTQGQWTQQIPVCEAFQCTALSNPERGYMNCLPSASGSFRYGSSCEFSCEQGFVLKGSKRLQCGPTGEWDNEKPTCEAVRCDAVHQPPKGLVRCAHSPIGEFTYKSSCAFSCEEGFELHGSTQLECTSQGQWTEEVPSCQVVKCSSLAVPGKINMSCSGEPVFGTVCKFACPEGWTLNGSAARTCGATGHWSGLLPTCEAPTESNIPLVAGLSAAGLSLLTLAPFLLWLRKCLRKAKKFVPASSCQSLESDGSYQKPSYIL
human Vitamin D Receptor (VDR), VDR (gene 7421), sequence (P11473 whole entry, looked up, the tested form may be a part): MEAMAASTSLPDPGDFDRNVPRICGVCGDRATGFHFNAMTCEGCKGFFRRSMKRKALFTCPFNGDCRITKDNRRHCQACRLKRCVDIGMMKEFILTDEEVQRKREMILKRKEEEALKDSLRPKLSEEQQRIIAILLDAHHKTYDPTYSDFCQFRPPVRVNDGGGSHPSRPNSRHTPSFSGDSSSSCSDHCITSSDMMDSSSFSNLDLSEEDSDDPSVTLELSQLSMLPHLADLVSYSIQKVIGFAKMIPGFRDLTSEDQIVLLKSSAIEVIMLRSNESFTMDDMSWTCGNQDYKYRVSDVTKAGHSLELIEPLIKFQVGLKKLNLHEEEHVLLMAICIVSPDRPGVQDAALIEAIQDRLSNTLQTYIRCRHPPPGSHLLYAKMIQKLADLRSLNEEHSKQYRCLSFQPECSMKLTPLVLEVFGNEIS
human Retinoid X Receptor beta (RXRb), RXRB (gene 6257), sequence (P28702 whole entry, looked up, the tested form may be a part): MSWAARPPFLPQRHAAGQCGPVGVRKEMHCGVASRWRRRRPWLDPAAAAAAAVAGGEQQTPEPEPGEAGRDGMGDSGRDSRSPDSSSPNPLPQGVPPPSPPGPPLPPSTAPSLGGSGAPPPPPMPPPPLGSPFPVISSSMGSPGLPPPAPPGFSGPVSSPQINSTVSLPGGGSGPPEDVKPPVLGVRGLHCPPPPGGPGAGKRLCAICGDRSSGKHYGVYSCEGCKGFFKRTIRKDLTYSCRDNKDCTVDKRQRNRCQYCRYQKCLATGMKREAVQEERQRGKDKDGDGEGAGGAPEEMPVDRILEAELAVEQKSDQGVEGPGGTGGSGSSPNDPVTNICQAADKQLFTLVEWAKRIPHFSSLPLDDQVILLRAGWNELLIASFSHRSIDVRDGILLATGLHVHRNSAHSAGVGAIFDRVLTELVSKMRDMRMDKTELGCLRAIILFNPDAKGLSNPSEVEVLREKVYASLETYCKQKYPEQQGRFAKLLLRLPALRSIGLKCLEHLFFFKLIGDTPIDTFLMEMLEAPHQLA
Retinoic acid receptor RXR-alpha (Homo sapiens), sequence (P19793 whole entry, looked up, the tested form may be a part): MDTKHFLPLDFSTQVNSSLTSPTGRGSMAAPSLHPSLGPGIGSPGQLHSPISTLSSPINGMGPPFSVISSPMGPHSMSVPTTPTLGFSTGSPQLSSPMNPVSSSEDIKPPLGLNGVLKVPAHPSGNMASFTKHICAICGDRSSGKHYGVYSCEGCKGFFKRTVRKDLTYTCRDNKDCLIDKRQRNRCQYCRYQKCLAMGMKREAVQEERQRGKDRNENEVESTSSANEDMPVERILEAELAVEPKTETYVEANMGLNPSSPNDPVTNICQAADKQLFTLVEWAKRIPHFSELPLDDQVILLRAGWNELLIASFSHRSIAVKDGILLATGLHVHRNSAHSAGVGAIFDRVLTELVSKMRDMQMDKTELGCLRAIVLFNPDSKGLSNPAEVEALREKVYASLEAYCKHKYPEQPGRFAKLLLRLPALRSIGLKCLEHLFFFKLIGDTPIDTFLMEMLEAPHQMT
human Thyroid Receptor alpha (THRa1), THRA (gene 7067), sequence (P10827 whole entry, looked up, the tested form may be a part): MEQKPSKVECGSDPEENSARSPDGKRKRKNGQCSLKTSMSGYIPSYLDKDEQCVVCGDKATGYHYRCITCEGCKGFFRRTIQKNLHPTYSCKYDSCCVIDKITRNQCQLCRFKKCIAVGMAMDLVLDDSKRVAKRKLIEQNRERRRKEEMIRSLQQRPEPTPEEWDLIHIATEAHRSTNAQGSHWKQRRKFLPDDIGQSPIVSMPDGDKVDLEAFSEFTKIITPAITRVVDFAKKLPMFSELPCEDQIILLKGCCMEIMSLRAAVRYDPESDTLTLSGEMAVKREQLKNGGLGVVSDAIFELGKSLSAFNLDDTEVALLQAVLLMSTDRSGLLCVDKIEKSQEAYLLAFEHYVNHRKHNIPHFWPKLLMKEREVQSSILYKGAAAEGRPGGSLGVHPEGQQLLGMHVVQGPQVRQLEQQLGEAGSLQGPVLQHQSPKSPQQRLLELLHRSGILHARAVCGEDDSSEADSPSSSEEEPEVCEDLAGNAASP

CNC(=O)ON=C(SC)C(=O)N(C)C
active: [12] 39 µM
inactive: [1] | [2] | [3] | [4] | [5] | [6] | [7] | [8] | [9] | [10] | [11] | [13] | [14] | [15] | [16]

CCOP(=S)(OCC)OC(Cl)C(Cl)(Cl)Cl (stereo not drawn)
active: [3] 14.7 µM | [7] 12.2 µM | [10] 14.9 µM | [12] 39.8 µM | [13] 29.4 µM | [14] 12.4 µM
inactive: [1] | [17] | [2] | [18] | [4] | [5] | [6] | [8] | [9] | [11] | [15] | [16]

CCC(=NOC/C=C/Cl)C1=C(O)CC(C2CCOCC2)CC1=O (stereo not drawn)
inactive: [1] | [19] | [17] | [2] | [18] | [3] | [4] | [5] | [7] | [8] | [9] | [10] | [11] | [12] | [13] | [14] | [15] | [16]

CCOP(=O)(NC(C)C)Oc1ccc(SC)c(C)c1 (stereo not drawn)
inactive: [1] | [19] | [17] | [2] | [3] | [4] | [5] | [7] | [8] | [9] | [10] | [11] | [12] | [13] | [14] | [15] | [16]

COP(=O)(OC)SCn1c(=O)oc2cc(Cl)cnc21
inactive: [1] | [19] | [17] | [2] | [18] | [4] | [5] | [9] | [20] | [11] | [14] | [15] | [16]
active: [3] 20 µM | [7] 25.1 µM | [8] 11.3 µM | [10] 20 µM | [12] 39 µM | [13] 17.5 µM

CSc1nnc(C(C)(C)C)c(=O)n1N
inactive: [1] | [17] | [2] | [18] | [3] | [4] | [5] | [6] | [8] | [9] | [10] | [11] | [12] | [13] | [14] | [15] | [16]

CCCOc1nn(C(=O)NS(=O)(=O)c2ccccc2C(=O)OC)c(=O)n1C
inactive: [1] | [17] | [18] | [3] | [4] | [5] | [6] | [7] | [8] | [9] | [10] | [11] | [12] | [13] | [14] | [15] | [16]

Nc1nc(N)nc(NC2CC2)n1
inactive: [1] | [17] | [2] | [3] | [4] | [5] | [7] | [8] | [9] | [10] | [11] | [12] | [13] | [14] | [15] | [16]

CNC(=O)ON=C(C)SC
inactive: [1] | [19] | [2] | [3] | [4] | [5] | [7] | [8] | [9] | [10] | [11] | [12] | [13] | [14] | [15] | [16]

O=c1ccc(=O)[nH][nH]1
inactive: [1] | [19] | [17] | [2] | [18] | [3] | [4] | [5] | [7] | [8] | [9] | [10] | [11] | [12] | [13] | [14] | [15] | [16]

COP(=O)(OC)C(O)C(Cl)(Cl)Cl (stereo not drawn)
active: [12] 9.8 µM
inactive: [1] | [19] | [17] | [2] | [18] | [3] | [4] | [5] | [7] | [8] | [9] | [20] | [10] | [11] | [13] | [14] | [15] | [16]

CCOP(=S)(OCC)Oc1ccc2c(C)c(Cl)c(=O)oc2c1
active: [15] 20 µM | [16] 6.69 µM
inactive: [1] | [19] | [17] | [18] | [3] | [4] | [5] | [7] | [8] | [9] | [10] | [11] | [12] | [13] | [14]

CCCSP(=O)(OCC)SCCC
inactive: [1] | [17] | [2] | [3] | [4] | [5] | [7] | [8] | [9] | [20] | [10] | [11] | [12] | [13] | [14] | [15] | [16]

CCCCOC(=O)[C@@H](C)Oc1ccc(Oc2ccc(C#N)cc2F)cc1
inactive: [1] | [19] | [17] | [18] | [3] | [4] | [5] | [6] | [7] | [8] | [9] | [10] | [11] | [12] | [13] | [14] | [15] | [16]
